Screening results as filed in PubChem BioAssay.
ELG1 repair inh = qHTS screen for small molecules that inhibit ELG1-dependent DNA repair in human embryonic kidney (HEK293T) cells expressing luciferase-tagged ELG1. HEK293T ELG1-luciferase reporter, luminescence, 16 h; DNA damage induced by 5-fluorouridine. Potency, µM (series often up to 46.1 µM), for inactives: at the highest dose activity change, negative = inhibition, most hits filed as inhibitors. 330,000 compounds, 2.3% hits. AID 504467, 2011; note: % is set by controls: 0 for no effect and ±100 for the full control effect; nearly all actives have a fitted effect of over 55% in size
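Cells (2,000 per well) received 5-fluorouridine plus test compound or DMSO and were incubated 16 hr at 37 °C, 5% CO2. Luciferase activity was read by luminescence 30 min after ONE-Glo addition; signal suppression marked inhibition of damage-induced ELG1 function.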
Rab9 prom act = qHTS Assay for Rab9 Promoter Activators; Huh7 Rab9 promoter-luciferase reporter, luminescence, 24 h; Potency, µM (doses to about 9.22 µM), for the others: at the highest dose activation, negative = inhibition, most hits filed as activators; 320,000 compounds, 2.8% hits; note: % of control where 0% means no effect; nearly all actives have a fitted effect of over 60% in size
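Luciferase signal after 10 min detection reagent at ambient indicates Rab9 promoter upregulation; stably transfected Huh7 cells were treated 24 h with compound in DMSO at 37 °C, 5% CO2.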
SMN2 splice up = qHTS Assay for Enhancers of SMN2 Splice Variant Expression. 210,000 compounds, 2.8% hits. HEK293 SMN2-luciferase splicing reporter, luminescence, 30-36 h. AID 1458, 2008. Potency, µM (series often up to 46.1 µM), without a hit: at the top dose activity change, positive = activation, actives largely listed as activators; note: % of control where 0% means no effect; nearly all actives have a fitted effect of over 55% in size
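HEK293 cells carry an SMN2 minigene-luciferase reporter in which exon 7 inclusion puts luciferase in frame. Cells were seeded at 2000 cells/well, attached for 10-12 hours, then exposed to compounds for 30-36 hours at 37C before ONE-Glo luminescence.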
NPC1 promoter act = qHTS Assay for NPC1 Promoter Activators | Huh7 NPC1 promoter luciferase reporter, 24 h | Potency, µM (doses to about 9.22 µM), inactives show at the highest dose activation, usual class: activators | 320,000 compounds, 2.4% hits | AID 485313, 2010; note: % of control where 0% means no effect; nearly all actives have a fitted effect of over 60% in size
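Luminescence read-out of NPC1 promoter-driven luciferase in stably transfected Huh7 cells; compounds delivered in DMSO and left 24 h at 37C, 5% CO2, qHTS titration format.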
ELG1 genotox = qHTS screen for small molecules that induce genotoxicity in human embryonic kidney (HEK293T) cells expressing luciferase-tagged ELG1; Potency, µM (titrated, usually from 46 µM), for inactives: at the highest dose activity change, positive = activation, usual class: activators; AID 504466, 2011; 330,000 compounds, 1.3% hits; HEK293T ELG1-luciferase reporter, luminescence, 16 h; note: % of control where 0% means no effect; nearly all actives have a fitted effect of over 60% in size
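16 hr compound incubation (37 °C, 5% CO2) of HEK293T cells carrying luciferase-tagged ELG1; luciferase then measured by ONE-Glo luminescence after 30 min at RT.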
FLuc counter = qHTS profiling assay for firefly luciferase inhibitor/activator using purifed enzyme and Km concentrations of substrates (counterscreen for miR-21 project); AID 588342, 2011; purified FLuc, Km substrates, luminescence inhibition; Potency, µM (highest dose often 57.5 µM), without a hit: at the highest dose activity change, negative = inhibition, usual class: inhibitors; Luciferin 4-monooxygenase (Photinus pyralis), P08659; 360,000 compounds, 6.9% hits;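 note: plate controls were vehicle for no effect and reference inhibitor for full effect; nearly all actives have a fitted effect of over 55% in size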
Target sequence (P08659 whole entry, looked up): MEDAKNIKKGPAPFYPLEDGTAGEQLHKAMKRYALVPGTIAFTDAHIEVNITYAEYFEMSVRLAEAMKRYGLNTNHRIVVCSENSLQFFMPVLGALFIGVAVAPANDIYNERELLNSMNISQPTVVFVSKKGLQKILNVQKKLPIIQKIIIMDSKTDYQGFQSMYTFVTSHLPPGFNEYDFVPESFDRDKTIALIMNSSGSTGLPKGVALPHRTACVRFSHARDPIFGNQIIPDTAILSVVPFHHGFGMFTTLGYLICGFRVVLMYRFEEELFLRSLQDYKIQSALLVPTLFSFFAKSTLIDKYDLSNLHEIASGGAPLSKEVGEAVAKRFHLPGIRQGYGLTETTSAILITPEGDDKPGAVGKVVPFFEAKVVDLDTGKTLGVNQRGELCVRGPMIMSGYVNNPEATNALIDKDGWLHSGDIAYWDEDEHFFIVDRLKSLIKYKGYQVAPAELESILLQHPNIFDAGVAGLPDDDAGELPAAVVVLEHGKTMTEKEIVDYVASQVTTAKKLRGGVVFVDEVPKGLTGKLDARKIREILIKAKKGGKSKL
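Purified P. pyralis luciferase (10nM final) with 10uM D-luciferin and 10uM ATP (Km levels) in 50mM Tris acetate pH 7.5, 10mM Mg acetate, 0.01% Tween-20, 0.05% BSA; qHTS 6-point titration, ~60 µM downward; luminescence read.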
* marks the source's active call; other numbers are inactive results; ? = inconclusive; . = not tested or not shown; [ ] = remark or other dose. Only some compounds are listed: those with a hit (about 9.3% of all), similar ones and a draw of the others. Calls come from the whole dose curve; as a rule, active = well fitted curve in the direction sought with a large enough effect; inconclusive = small, poorly fitted or top-dose-only effect, or another doubt; inactive = no such curve, though single readings can be large; an effect the other way counts as inactive or inconclusive. Potency is the fitted concentration of half-maximal effect.

SMILES	ELG1 repair inh	Rab9 prom act	SMN2 splice up	NPC1 promoter act	ELG1 genotox	FLuc counter
Cc1nn(Cc2ccc(Cl)cc2)c(C)c1NC(=O)c1noc2c1CCCCC2	23.1µM*	-5.8%	-26.3%	-3.4%	-8.1%	2.6%
COc1ccc(-c2nnc(SCc3ccccc3F)o2)cc1	?	1.41µM*	11.2µM*	1.26µM*	1.03µM*	1.51µM*
CCn1c(O)c(/C=N/N=C/c2ccccc2)c2ccc(C3=NNC(=O)CC3)cc21	25.9µM*	-0.3%	-10.1%	-3.1%	-2.0%	-18.2%
C[C@H](NC(=O)CNC(=O)[C@@H](NC(=O)[C@H](Cc1ccccc1)NC(=O)CNC(=O)CNC(=O)[C@@H](N)Cc1ccccc1)[C@@H](C)O)C(=O)N[C@@H](CCCN=C(N)N)C(=O)N[C@@H](CCCCN)C(=O)N[C@@H](CO)C(=O)N[C@@H](C)C(=O)N[C@@H](CCCN=C(N)N)C(=O)N[C@H](CN)CCCCN	.	.	10.0%	.	.	.
O=C(CCCCn1c(=O)c2ccccc2n(CC(=O)Nc2ccc(F)cc2)c1=O)NCc1ccco1	20.6µM*	-3.8%	-8.6%	0.7%	-1.5%	-1.1%
Cc1cc(C)n2nc(SCC(=O)N3CCCCC3C)nc2n1 (configuration not stated)	6.8%	.	.	.	3.2%	.
O=C(COc1ccccc1Cl)Nc1ccc(OCc2cc(=O)n3ccsc3n2)cc1	.	.	-4.5%	.	.	0.7%
COc1cccc(COC(=O)c2c(C)nn(-c3ccccc3)c2Cl)c1OC	-5.3%	-4.6%	.	13.9%	?	0.0%
Cc1ccccc1N1CCN(S(=O)(=O)c2nnc(NC(=O)c3ccccc3)s2)CC1	.	.	.	.	.	-8.1%
CCCCCCC#Cc1ccc2c(c1)COc1c3ccccc3nn1-2	?	0.891µM*	.	0.794µM*	16.9%	?
CC(C)CC(=O)Nc1cccc(-c2cn3ccsc3n2)c1	?	?	17.8µM*	?	?	12µM*
COc1cccc(CN(CC(=O)NC2CCCCC2)C(=O)c2csnn2)c1	-0.2%	-3.5%	.	-5.8%	1.7%	1.5%
Cc1ccc(Nc2c(-c3c[nH]c4ccccc34)nc3cc(C)ccn23)cc1	.	.	14.1µM*	.	.	-10.9%
COc1cc2c(cc1OC)C(C)N(C(=O)Cn1ncc3c1-c1cc(C)ccc1OC3)CC2 (configuration not stated)	18.4µM*	-5.7%	-33.1%	-3.9%	-12.4%	5.6%
Cc1c(NC(=O)c2ccc(-c3ccc([N+](=O)[O-])cc3Cl)o2)c(=O)n(-c2ccccc2)n1C	?	-2.7%	-14.8%	-6.1%	-3.5%	-13.2%
CCCCCCCCC#Cc1nc(C)ccc1OC	-5.2%	.	.	.	10.7%	.
CCn1c2ccccc2c2nc3cc(C(=O)O)ccc3nc21	?	29.8%	-57.4%	12.6%	?	19µM*
COc1ccc(NC(=O)CN2C(=O)NC(c3ccccc3)(c3ccccc3)C2=O)cc1	0.8%	-2.4%	.	-2.7%	-2.6%	21.3µM*
Cn1c(-c2ccc(N)cc2)nc2ccccc21	?	3.98µM*	.	?	?	19µM*
Cc1cc(NC(=O)c2cc(CC(C)C)on2)no1	?	2.8%	21.5%	1.8%	13µM*	10.7µM*
COc1ccc(C)cc1NC(=O)Cn1c(=O)c(C(F)(F)F)nc2ccccc21	.	.	.	.	.	-0.2%
S=C(NC1CCCCC1)N1CCOCCOCCN(C(=S)NC2CCCCC2)CCOCCOCC1	18.3µM*	0.5%	.	-10.8%	-10.9%	2.6%
COC(=O)C1=NN(C(=O)c2ccc(Cl)cc2)C(O)(c2ccccc2)C1 (configuration not stated)	1.4%	2.4%	-18.2%	-0.9%	0.8%	21.3µM*
O=C(CSc1nc(N2CCOCC2)nc(N2CCOCC2)n1)Nc1ccc([N+](=O)[O-])cc1	16.4µM*	5.3%	.	-0.8%	-10.9%	-3.0%
Fc1cccc(Cl)c1Cc1noc(/C=C/c2ccccc2)n1	?	?	.	?	15.1%	13.5µM*
SMILES	ELG1 repair inh	Rab9 prom act	SMN2 splice up	NPC1 promoter act	ELG1 genotox	FLuc counter
Cc1cccc(/C=N/NC(=O)Cc2ccc(Cl)cc2)c1O	?	-2.0%	.	4.4%	?	-1.7%
COc1ccc(CCNC(=O)c2ccc(CN3CCOCC3)cc2)cc1	-11.2%	-2.6%	-14.8%	12.4%	0.6%	?
O=C(Nc1nc(-c2cc3ccccc3o2)cs1)c1ccc(S(=O)(=O)N2CCCC2)cc1	?	-22.0%	-39.8%	-15.6%	-4.7%	-0.4%
COc1ccc(NC(=O)C2CCN(Cc3cnn(-c4ccccc4)c3-n3cccc3)CC2)cc1OC	.	.	12.2%	.	.	2.2%
C=CCNC(=O)c1ccccc1NC(=O)Nc1ccccc1	1.3%	17.5%	19.5%	7.5%	5.7%	19µM*
CN(C(=O)c1cccc(NC(=O)c2ccco2)c1)c1ccccc1	?	2.7%	.	2.0%	-3.0%	1.7%
O=C(O)c1ccc(-c2ccc(-c3ccccc3)cc2)s1	?	0.001µM*	.	3.98e-05µM*	?	0.0757µM*
Oc1ccc(OCc2ccccc2)cc1	.	.	4.4%[20.6 µM]	.	.	.
Cc1ccc(Nc2nc(CSc3nnc(-c4ccccc4C)n3C)cs2)cc1	?	?	.	?	3.3%	1.9µM*
CCOc1ccc2[nH]c(=O)c(CN(Cc3nnnn3Cc3ccco3)C3CCCCC3)cc2c1	10.3µM*	3.4%	.	2.3%	-18.3%	-11.9%
COc1cccc(CNC(=O)C(=O)NCC(c2cccs2)S(=O)(=O)c2cccs2)c1 (configuration not stated)	.	.	.	.	.	-1.3%
CCC(C)(C)NC(=S)Nc1ccc(-c2nc3ccc(C)cc3s2)cc1	?	2.82µM*	28.1%[1.84 µM]	4.47µM*	9.2µM*	2.69µM*
Cc1ccccc1NC(=O)C1Cc2ccccc2CN1C(=O)c1ccco1 (configuration not stated)	?	?	.	2.82µM*	23.1µM*	?
COc1cc(C2Nc3ccc4ncccc4c3C3=C2C(=O)CC(C)(C)C3)cc(OC)c1O (configuration not stated)	?	-11.1%	28.2µM*	-1.0%	?	-1.9%
O=c1[nH]c(CSc2ccccn2)nc2c1cnn2-c1ccccc1	0.8%	16.0%	-4.5%	16.8%	2.2%	?
CCCCCCC(NC(=O)c1ccc(C)cc1)C(=O)O (configuration not stated)	?	.	.	.	-2.8%	.
O=C(NC1CCCC1)C(c1ccccn1)N(C(=O)c1csnn1)c1ccccc1F (configuration not stated)	13.5%	0.8%	.	5.2%	-2.0%	2.3%
COc1ccc(-c2cc3ccccc3oc2=O)cc1NC(=O)c1ccc([N+](=O)[O-])o1	-8.8%	3.55µM*	5.9%	21.2%	8.3%	-9.2%
O=C(Nc1cccc(-c2cc3ccccc3oc2=O)c1)c1ccc(Br)o1	?	-2.5%	24.7%	0.4%	-2.0%	-16.4%
